From PubChem BioAssay AID618 (Sanford-Burnham Center for Chemical Genomics, 2007)
The campaign covered roughly 87,000 compounds. About 540 (0.62%) were called active. Entries that show only a call come without a potency. This is one part of a sample in which actives are shown more often than they occur. How the calls were made is not given here. Potency and affinity values are given separately.

Assay: inhibitors of MT1-MMP promoter transcription, cell-based, luciferase reporter, luminescence (AID 618);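 further: actives suppress MT1-MMP promoter-driven transcription so potencies describe inhibitors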
Details: MT1-MMP promoter luciferase reporter cells

Compound	outcome
O=C(CCC(=O)c1cccs1)NC(c1ccccc1)c1ccccc1	inactive
O=S(=O)(Nc1nnc(-c2ccccc2)s1)c1ccc(Cl)cc1	inactive
Nc1ccc(-c2cnc(-c3ccc(N)cc3)nc2)cc1	inactive
CS(=O)(=O)c1nc(-c2ccccc2)cc(C(F)(F)F)n1	active
O=C(c1cc(-c2cccs2)nc2ccccc12)N1CCN(S(=O)(=O)c2cccc(F)c2)CC1	inactive
CCOc1ccc(OCc2ccc(C(=O)Nc3cccc(C)n3)o2)cc1	inactive
O=C(/C=C/NNC(=O)c1ccccc1)c1ccccc1	inactive
Cc1nn(C)c(C)c1S(=O)(=O)N1CCC(C(=O)NCC2COc3ccccc3O2)CC1 (stereo not given)	inactive
Cc1c(C(=O)OC(C)CCN(C)C)oc2ccccc12 (stereo not given)	inactive
CCOc1ccccc1C1CC(=O)NC2=C1C(=O)CCC2 (stereo not given)	inactive
CCOc1cc(C(=O)N2CCc3cc(OC)c(OC)cc3C2)ccc1OC(F)F	active
CCN1CCN(c2ncnc3c2cnn3-c2ccc(Cl)cc2)CC1	inactive
Fc1ccc(-c2nnc(NC3=NCCCCC3)o2)cc1	active
CS(=O)(=O)Nc1ccc(C(=O)Nc2ccc3c(c2)OCCO3)cc1	inactive
O=C(CN1CCN(C(=O)c2ccco2)CC1)Nc1c2c(nc3c1CCC3)CCCC2	inactive
CNc1cc([N+](=O)[O-])ccc1N/C=C/C(=O)c1cccs1	inactive
COc1ccc(C)c(S(=O)(=O)Nc2ccc(OCC(=O)O)cc2)c1	inactive
Cc1nn2cc(-c3ccc(-c4ccccc4)cc3)nc2s1	active
CCOCCCNC(=O)c1ccc(OC)cc1	inactive
CCOc1nc(NCCc2ccc(OC)c(OC)c2)nc(N2CCN(c3ccc(OC)cc3)CC2)n1	inactive
Cc1cccc(OCCn2c(=O)sc3ccccc32)c1	inactive
Cc1ccc2[nH]c(=O)c(-c3noc(C(C)C)n3)cc2c1	inactive
CCOC(=O)c1[nH]c2ccc(F)cc2c1NC(=O)C1=COCCO1	inactive
COc1ccccc1-c1coc2c(CN3CCN(CCO)CC3)c(O)ccc2c1=O	inactive

Compound	outcome
CC1CCCN(S(=O)(=O)c2ccc(NC(=O)CN3CCN(C)CC3)cc2)C1 (stereo not given)	inactive
Cc1ccc(NC(=O)Cc2cn3ccsc3n2)nc1	inactive
CN1/C(=C\C(=O)C(F)F)C(C)(C)c2ccccc21	inactive
CCOC(=O)c1c(C)oc2cc3c(C(=O)OCC)c(C)oc3cc12	inactive
CN(C)c1ccc(C(=O)c2ccccc2)cc1	inactive
N#CC1=C(N)SC(N)=C(C#N)C1c1ccnc2ccccc12	inactive
Cc1nc2ccccc2nc1N1CCC(C)CC1	inactive
COc1ccc(OC)c(C2=Nn3c(nnc3-c3cc(OC)c(OC)c(OC)c3)SC2)c1	inactive
CC1=CC(C)(C)N(S(=O)(=O)c2ccc(F)cc2)c2ccc(C)cc21	inactive
CCCCc1ccc(-c2nc(N)n[nH]2)cc1	inactive
CCCCCOc1ccc(Br)cc1/C(C)=N/NC1=NCCN1	active
COCCn1c(C)cc(C(=O)COC(=O)c2n[nH]c3ccccc23)c1C	active
COc1ccc2nc(-c3cccc(N)c3)[nH]c2c1	inactive
COc1ccc(CCNS(=O)(=O)c2ccc(N3CCCC3=O)cc2)cc1	inactive
O=C(Nc1ccc(N2CCCC2=O)cc1)c1cccc(F)c1	inactive
Cc1cc(Nc2ccccc2N2CCOCC2)n2ncnc2n1	inactive
Cc1ccc(-c2cc(=O)[nH][nH]2)c(C)c1	inactive
COc1ccc(CCN2CCC(Nc3nc4ccccc4n3Cc3ccc(F)cc3)CC2)cc1	active
Cc1cccc(NC(=O)CN2C(=O)COc3ccc(Cl)cc32)c1	inactive
Cc1cc(C)n(-c2ccc(C(=O)OCc3nnc(-c4ccccc4)o3)cc2)n1	inactive
Cc1noc(C)c1CSc1nc2ccccc2c(=O)n1-c1ccc(Cl)cc1	inactive
CCSc1n[nH]c2nc3c(c(=O)n12)C1(CCCC1)Cc1ccccc1-3	inactive
Cc1cc(C(=O)Nc2ccccc2)oc1C	inactive
CCOc1ccccc1C1CC(=O)Nc2cc3c(cc21)OCCO3 (stereo not given)	inactive

Compound	outcome
Cc1cc(NC(=O)c2ccc(Cl)cc2)no1	inactive
Cc1ccc(N/C=C/C(=O)c2ccc(C)cc2)cc1	inactive
c1ccc(N2CCCCC2)c(NC2=NCCC2)c1	inactive
c1ccc(C2=Nc3ccccc3OC2)cc1	inactive
O=C(Nc1ccc(N2CCOCC2)cc1)Nc1cnsn1	inactive
O=C(O)CCc1nn2cnc3sc4c(c3c2nc1=O)CCCC4	inactive
O=C(Cc1ccccc1)Nc1ccc(NC(=O)c2ccco2)nc1	inactive
COc1ccc(NC(=O)c2cccs2)cc1	inactive
COc1ccc(CCNC(=O)C2CCN(S(C)(=O)=O)CC2)cc1OC	inactive
N=c1cc(C2(O)CCCCC2)n2c(nc3ccccc32)s1	active
Cc1ccc(NC(=O)CSc2nnc(Cn3cnc4ccccc43)o2)c(C)c1	inactive
CCCCN1Cc2cc(C(=O)c3cc(F)ccc3O)cnc2NC1=O	inactive
O=C(O)CCCc1nc(-c2ccccc2)no1	inactive
CCCCn1c(C(C)NC(=O)c2cccs2)nc2ccccc21 (stereo not given)	inactive
COc1ccc(/C=N/n2cnnc2SCc2ccccc2)cc1	inactive
COc1ccc2nc(-c3ccccc3)[nH]c2c1	active
O=C(NCc1ccco1)C(c1ccccc1)N(C(=O)Cc1cccs1)c1ccccc1 (stereo not given)	inactive
Cc1ccc(C(=O)Nc2cccc(C(=O)O)c2)cc1S(=O)(=O)N1CCOCC1	inactive
CCOc1ccccc1C(=O)Nc1nnc(CC)s1	inactive
CC(=O)c1ccc(Oc2cc(C)nc(-n3nc(C)cc3C)n2)cc1	active
Cn1c(-c2ccc(F)cc2)cnc1SCC(=O)N1CCCCC1	inactive
Cc1c(C(=O)Nc2ccncc2)oc2ccccc12	inactive
Cc1ccc(C)c(C(=O)CN2C(=O)c3ccccc3S2(=O)=O)c1	inactive
CCOC(=O)c1c(C)[nH]c(C(=O)Nc2ccc3c(c2)OCO3)c1C	inactive

Compound	outcome
CC(C)(C)c1ccc(C(=O)C=[N+]=[N-])cc1	inactive
C=CCn1c(C)cc(C(=O)CSc2nc3ccccc3c(=O)[nH]2)c1C	inactive
Cc1ccc(NC2=NC(c3ccc(O)cc3)n3c(nc(C)cc3=O)N2)cc1 (stereo not given)	inactive
COc1cccc(CC2CC(=O)N(CCc3ccc4c(c3)OCO4)C2=O)c1 (stereo not given)	inactive
Cc1cc(NC(=O)CSc2nc3c(c(=O)n2CCc2ccccc2)SC(C)C3)no1 (stereo not given)	inactive
Cc1nnc(NCCc2ccccc2)[nH]c1=O	inactive
O=C(Nc1ccc(-c2nc3cc(Cl)ccc3o2)cc1)C1CCCO1 (stereo not given)	inactive
COc1ccc(Cl)cc1NS(=O)(=O)c1ccc(S(=O)(=O)N2CCCC2)cc1	inactive
O=C(CCCC(=O)N(CC(=O)NC1CCCC1)Cc1ccccc1)Nc1ccccn1	inactive
O=c1/c(=C/c2ccc(O)cc2)sc2n1CCCN=2	inactive
COc1ccccc1NC(=O)COc1ccc(CO)cc1Cl	inactive
O=C(c1cn(-c2ccccc2)nc1-c1ccncc1)N1CCCCC1	inactive
CCN(CC)CC(=O)c1c[nH]c2ccccc12	inactive
COc1ccc(-c2nc(-c3ccccc3)no2)c(OC)c1	active
CN1Cc2cc(C(=O)c3cc(Cl)cc(CSc4ncccn4)c3O)cnc2NC1=O	active
CCOc1cc(N2CCOCC2)c(OCC)cc1NS(=O)(=O)c1ccc(Cl)s1	active
Cc1cc(N)n(-c2nc(-c3cccnc3)nc3ccccc23)n1	inactive
O=C(COC(=O)c1cccs1)c1ccccc1	inactive
O=C(NNC(=O)c1ccccc1Br)c1ccc(SCC2CCCO2)c([N+](=O)[O-])c1 (stereo not given)	inactive
CCOc1ccc(-c2nnc(NC3=NCCCCC3)o2)cc1	inactive
Cc1nn(-c2ccccc2)c2c1C1(C(=O)N(C(C)C)c3ccccc31)C(C#N)=C(N)O2 (stereo not given)	inactive
CC(C)COc1ccc(-c2nnc(-c3ccco3)o2)cc1	inactive
COc1cc2c(cc1NC(=O)CN1C(=O)NC3(CCc4ccccc43)C1=O)oc1ccccc12 (stereo not given)	inactive
Cc1cnc(NC(=O)COc2ccccc2)s1	inactive

Compound	outcome
CCc1ccc(NC(=O)C(=O)NCCN2CCN(C(=O)c3ccco3)CC2)cc1	inactive
O=C(Oc1ccc(-c2ccccc2)cc1)N1CCOCC1	inactive
Cc1nc2cc(NC(=O)N3c4ccccc4CC3C)ccc2n1C (stereo not given)	active
O=C(Cn1cc2c(n1)CCCCC2)NC1CCCCCC1	inactive
COCCNC(=O)C(c1cccs1)N(Cc1cccs1)C(=O)Cn1nnc2ccccc21 (stereo not given)	inactive
COc1cccc(-c2nnn(CCC(=O)O)n2)c1	inactive
COc1ccc(S(=O)(=O)NCC(c2cccnc2)N2CCN(C)CC2)cc1C (stereo not given)	inactive
Cc1cc(C)nc(SCCn2c(N(C)Cc3ccccc3)nc3c2c(=O)n(C)c(=O)n3C)n1	inactive
O=C1COc2ccc(C(=O)COC(=O)Cn3cnc4ccccc43)cc2N1	inactive
CC(C)(C)NC(=O)CC(c1ccccc1)c1ccccc1O (stereo not given)	inactive
Cc1cc(NC(=O)c2cc(Cl)ccc2Cl)no1	inactive
CCOC(=O)c1[nH]c(C)c(C(=O)OCC(=O)N2CCc3ccccc32)c1C	inactive
CC1CC(C)CN(C(=O)CSc2nnc(-c3ccc(Cl)cc3)o2)C1 (stereo not given)	inactive
CCOc1ccccc1NC(=O)C1C2C=CC(C2)C1C(=O)O (stereo not given)	inactive
O=C(O)CCCn1c(=O)[nH]c2ccccc2c1=O	inactive
O=S(=O)(N1CCOCC1)n1nnc2ccccc21	inactive
Cc1c(NC(=O)c2cnn3c2NC(c2ccc(Br)cc2)CC3C(F)(F)F)c(=O)n(-c2ccccc2)n1C (stereo not given)	inactive
Cc1ccc(S(=O)(=O)NC2=NCN(C3CCCCC3)CN2)cc1	inactive
Cc1cc(C(=O)CSc2nnnn2-c2ccccc2)c(C)n1CC1CCCO1 (stereo not given)	inactive
Cc1ccc(NC(=O)c2ccccc2)s1	active
COc1ccc(NS(=O)(=O)c2cc(C(=O)O)ccc2C)cc1	inactive
O=C(CSc1nnc(-c2ccncc2)n1Cc1ccco1)N1c2ccccc2Sc2ccc(Cl)cc21	inactive
COCCn1c(C)cc(C(=O)CSc2nncn2-c2ccccc2)c1C	inactive
CC(=O)Nc1ccc(-c2cn3ccsc3n2)cc1	inactive
